Measurements as given in PubChem BioAssay (NCI).
Compounds without any hit were thinned out: in the full panel of roughly 83,000, 20% have a hit.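 Treatment: one concentration, 48 hours, 96-well format. Scoring: percent growth, with anything below 10 considered active.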 Values without a mark were called inactive. Activity calls are given as the source filed them.

Tests used:
Experiment in all cases: NCI-60 one-dose screen, 48 h (100 = growth as untreated, 0 = no growth, -100 = all killed)
Settings in all cases: 10 µM unless noted
NCI-H23 lung = system: NCI-H23 lung
NCI-H226 lung = system: NCI-H226 lung
NCI-H322M lung = system: NCI-H322M lung
HOP-62 NSCLC = system: HOP-62 NSCLC
NCI-H460 lung = system: NCI-H460 lung
HOP-92 NSCLC = system: HOP-92 NSCLC
NCI-H522 lung = system: NCI-H522 lung
A549/ATCC NSCLC = system: A549/ATCC NSCLC
786-0 renal = system: 786-0 renal
COLO 205 colon = system: COLO 205 colon
DU-145 prostate = system: DU-145 prostate
K-562 leukemia = system: K-562 leukemia
MALME-3M melanoma = system: MALME-3M melanoma
MDA-MB-231 breast = system: MDA-MB-231 breast
RXF 393 renal = system: RXF 393 renal
SF-268 CNS = system: SF-268 CNS
SF-295 CNS = system: SF-295 CNS
SF-539 CNS = system: SF-539 CNS
UACC-257 melanoma = system: UACC-257 melanoma
M14 melanoma = system: M14 melanoma

Compound | growth (NCI-H23 lung) | growth (NCI-H226 lung) | growth (NCI-H322M lung) | growth (HOP-62 NSCLC) | growth (NCI-H460 lung) | growth (HOP-92 NSCLC) | growth (NCI-H522 lung) | growth (A549/ATCC NSCLC) | growth (786-0 renal) | growth (COLO 205 colon) | growth (DU-145 prostate) | growth (K-562 leukemia) | growth (MALME-3M melanoma) | growth (MDA-MB-231 breast) | growth (RXF 393 renal) | growth (SF-268 CNS) | growth (SF-295 CNS) | growth (SF-539 CNS) | growth (UACC-257 melanoma) | growth (M14 melanoma)
CCc1ccccc1NC(=O)N/C(N)=N/c1nc2ccccc2s1 | -2.24% (active) | 22.5% | 28.3% | -14.9% (active) | 39.5% | -15.2% (active) | -53.5% (active) | 9.65% (active) | -4.92% (active) | -84.1% (active) | -8.39% (active) | 10.6% | 5.84% (active) | -21.3% (active) | 11.8% | 29.6% | -9.81% (active) | -50.4% (active) | 49.7% | 9.76% (active)
COc1ccc(Nc2nnc(-c3c[nH]c4ccccc34)o2)cc1 | 82.7% | 74.9% | 89.8% | 77.8% | 96.3% | 84.5% | 32.2% | 89.3% | 91.9% | 113% | 95.8% | 68.1% | 79.5% | 64.7% | 104% | 71.9% | 98% | 69.7% | 95.9% | 97.7%
O=C(Cc1c(-c2ccccc2[N+](=O)[O-])n(-c2ncnc3c2c(-c2ccccc2)c(-c2ccccc2)n3Cc2ccccc2)[nH]c1=O)c1ccc(Cl)c(Cl)c1 | 9.58% (active) | 24.7% | 42.7% | 49.3% | 15.9% | -3.98% (active) | -10.1% (active) | 25.6% | 36.2% | 43.1% | 32.2% | 12% | -12.6% (active) | 33.5% | 31.7% | 30.9% | 3.25% (active) | 38.2% | 11.5% | 14.6%
CS(=O)(=O)Nc1cncc(-c2ccc3ncnc(NCc4ccccc4)c3c2)c1 | 21.8% | 38.5% | 47.2% | 46.5% | 83.3% | -12.3% (active) | 39.4% | 90.1% | 55% | 41.9% | 55.2% | 33.6% | 27.8% | 40% | 35.6% | 31.7% | 42.8% | 23.9% | 74.5% | 49%
Clc1ccc(Nc2nnc(-c3c[nH]c4ccccc34)o2)cc1 | 77.9% | 66.7% | 91.3% | 67.8% | 83% | 70.9% | 24.2% | 68.6% | 90.1% | 116% | 91% | 32% | 78.8% | 65.1% | 90.2% | 68.6% | 68.6% | 66.5% | 84.4% | 80.9%
Cc1ccc2nc(COc3ccc(C(=O)NNC(=O)Nc4ccc(Cl)c(C(F)(F)F)c4)cc3)[nH]c2c1 | 25.9% | 54.2% | 22.3% | 6.46% (active) | 32.8% | – | 41% | 17.1% | 50.1% | 84.1% | 59.3% | 20.8% | -48.5% (active) | 3.89% (active) | 50.2% | 40.1% | 63% | -10.6% (active) | -17.4% (active) | 27.7%
Cc1ccc(Nc2nnc(-c3c[nH]c4ccccc34)o2)c(C)c1 | 16.2% | 43.9% | 40.2% | 23.2% | 8.57% (active) | 21.8% | -30.4% (active) | 12.6% | 1.66% (active) | -55.5% (active) | 16.5% | 6.22% (active) | 39.1% | -1.28% (active) | -11.9% (active) | 32.5% | 9.91% (active) | -32.4% (active) | 60.9% | 15.6%
Cc1oc(-c2ccccc2)nc1CN[C@@H]1C[C@@H]2C[C@H]([C@H]1C)C2(C)C | -30% (active) | -29.8% (active) | 57.9% | 75% | 4.28% (active) | – | 30.8% | 50.9% | 21.8% | -69.3% (active) | 65.5% | 11.6% | -61.7% (active) | 35.2% | -78.7% (active) | 80.8% | 11% | 14.8% | 8.4% (active) | -63.1% (active)
COc1ccccc1NC(=O)N/N=C/c1c[nH]c2ccccc12 | 0.507% (active) | 19% | 49.4% | 47.6% | 14.1% | – | -37.1% (active) | 30.5% | 14.9% | 4.3% (active) | 17.6% | 15.4% | 54.6% | 52.3% | -38.7% (active) | 30.9% | -14.5% (active) | -11.4% (active) | 54.6% | 14.8%
CCOC(=O)/C(F)=C/C1CC1C(c1ccccc1)c1ccccc1 (stereo not drawn) | 73.8% | 91.8% | 80.6% | 125% | 38.7% | – | 94.8% | 91.7% | 93% | 117% | 106% | 70.4% | 81.2% | 88.4% | 77.2% | 99.1% | 88.7% | 96.5% | 105% | 91.7%
Cc1ccc(C(=O)Nc2cc(-c3ccccc3)cc(C(F)(F)F)c2)cc1C#Cc1cnc2cccnn12 | 63.3% | 51.2% | 102% | 108% | 51.1% | 95.4% | 56.3% | 68.9% | 60% | 73.1% | 84.8% | 5.94% (active) | 39% | 57.3% | 73.7% | 91.9% | 68% | 63.8% | 65.8% | 36.8%
O=C1CCC(N2C(=O)c3cccc(NCCOCCOCCOCCC(=O)NCCCC(=O)NC(c4ccc5c(c4)OCO5)c4cc(Cl)c5cccnc5c4O)c3C2=O)C(=O)C1 (stereo not drawn) | 45.1% | 45% | 39.5% | 34.3% | 26.6% | 13.7% | 6.82% (active) | 88.3% | 70.8% | 24.5% | 60% | 22.8% | 29.3% | 25.3% | 43.6% | 24.4% | 61.6% | 10.3% | 29.7% | 54.8%
ClC(Cn1ncc2c(Nc3cccc(Br)c3)nc(SCCN3CCOCC3)nc21)c1ccc(Br)cc1 (stereo not drawn) | -20.2% (active) | 32.2% | 47.5% | -12.9% (active) | 27.6% | – | 13.9% | 15.7% | -66.5% (active) | -79.2% (active) | 28.6% | -37.7% (active) | -38% (active) | -51.8% (active) | -62.2% (active) | 44.7% | -71.3% (active) | -79.1% (active) | -42.8% (active) | -19.5% (active)
O=C(CSc1nnc(-c2ccc(-c3nc4ccccc4[nH]3)cc2)o1)Nc1ccccc1 | 63.1% | 76.1% | 84.4% | 63.2% | 12% | – | 78% | 51.8% | 22% | 118% | 4.85% (active) | 33.1% | 93.3% | -14.5% (active) | -1.42% (active) | 45.7% | 94.2% | 46.7% | 103% | 60.3%
Cc1cc(Cl)ccc1NC(=O)Nc1ccc(-c2ccc3c(c2)NC(=O)/C3=C\c2ccc[nH]2)cc1 | 74.4% | 107% | 98.6% | 99.6% | 66.8% | – | 103% | 105% | 105% | 130% | 96.3% | 83.3% | 99.9% | 108% | 122% | 109% | 105% | 91.9% | 117% | 108%
